An excerpt weighted towards active compounds, which were near 19% of everything screened.
KB-V1 cytotox: qHTS assay for MDR1-selective chemotherapeutics: Primary screen using the drug-selected MDR subline cells KB-V1 | KB-V1 MDR cells viability, CellTiter-Glo, 72 h | Potency, µM (series often up to 46.1 µM), actives largely listed as cytotoxic | actives 3.4% (n = 400,000); note: nearly all actives have a fitted effect of over 60% in size
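Compound-treated KB-V1 multidrug-resistant cells, 72 h, 37 degrees C; viability by CellTiter-Glo. Fitted qHTS curves give the values.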
DT40 TDP1 CPT: qHTS for Inhibitors of human tyrosyl-DNA phosphodiesterase 1 (TDP1): qHTS in cells in presence of CPT; chicken DT40 Tdp1-/-;hTDP1 cells + 20 nM CPT, ATP luminescence, 48 h; Potency, µM (highest dose often 46.2 µM), inactives show at the highest dose activity change, negative = growth inhibition, hits mostly inhibitors; actives 12% (n = 420,000); note: nearly all actives have a fitted effect of over 55% in size
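Chicken DT40 Tdp1-/- cells stably complemented with human TDP1 were seeded at 400 cells/well in medium containing 20 nM camptothecin, exposed to pin-transferred compounds, and grown at 37 °C for at least 48 hr. Viability was read as ATP luminescence.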
HT1080 IDH1KD tx: qHTS for induction of synthetic lethality in tumor cells producing 2HG: qHTS for the HT-1080-IDH1KD cell line. HT-1080 IDH1 knockdown viability, ATP luminescence, 48 h. Potency, µM (top dose mostly 46.1 µM), without a hit: at the top dose activity, negative = toxicity, most hits filed as cytotoxic. actives 2% (n = 360,000). AID 686971, 2013;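 note: 0% = DMSO wells and -100% = cell-free medium wells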
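IDH1KD HT-1080 cells, 750/well, RPMI + 5% FBS; compound pinned after 2 h settling; 48 h, 37 °C; CellTiter-Glo luminescence; % activity normalised to DMSO and no-cell wells; curves fitted, classed by r2 and efficacy.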
TDP1 cell noCPT: qHTS for Inhibitors of human tyrosyl-DNA phosphodiesterase 1 (TDP1): qHTS in cells in absence of CPT; Potency, µM (titrated, usually from 46.2 µM), for the others: top-dose activity change, negative = growth inhibition, usual class: inhibitors; actives 15% (n = 420,000); DT40 Tdp1-/- hTDP1 cells, no CPT, ATP luminescence, 48 h; note: nearly all actives have a fitted effect of over 55% in size
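Cells were dispensed at 400 per well, compounds added by pin tool, plates incubated ≥48 hr at 37 °C, then CellTiter-Glo added for 30 min at room temperature before luminescence reading. Line: DT40 Tdp1-/- complemented with hTDP1; camptothecin omitted.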
KB-3-1 tox: qHTS assay for MDR1-selective chemotherapeutics: Primary screen using the parental adenocarcinoma cell KB-3-1 | KB-3-1 viability, CellTiter-Glo ATP luminescence, 72 h | Potency, µM (titrated, usually from 46.1 µM), hits mostly cytotoxic | actives 1.4% (n = 400,000); note: nearly all actives have a fitted effect of over 60% in size
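Screening of KB-3-1 cells (DMEM, 10% FBS, phenol-red free) ran from lowest to highest compound concentration; after 72 h at 37 °C viability was read luminescently and curves fitted.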
HT1080-NT tox: qHTS for induction of synthetic lethality in tumor cells producing 2HG: qHTS for the HT-1080-NT fibrosarcoma cell line | HT-1080-NT fibrosarcoma viability, CellTiter-Glo ATP luminescence, 48 h | Potency, µM (highest dose often 46.1 µM), for the others: at the highest dose activity, negative = less viability, actives largely listed as cytotoxic | actives 1.6% (n = 360,000);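 note: NT is the 2HG producing partner of a matched IDH1 knockdown line; 0% = DMSO-treated cells and -100% = media-only wells without cells; nearly all actives have a fitted effect of over 55% in size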
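Read-out is CellTiter-Glo luminescence after 10 minutes at room temperature, following 48 hours' compound treatment of HT-1080-NT cells (750 cells/well, RPMI, 5% FBS, 37 degrees C).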
Numbers without * were called inactive; i = inactive; ? = inconclusive; / = not tested or not shown; [ ] = remark or other dose. Calls come from the whole dose curve; as a rule, active = well fitted curve in the direction sought with a large enough effect; inconclusive = small, poorly fitted or top-dose-only effect, or another doubt; inactive = no such curve, though single readings can be large; an effect the other way counts as inactive or inconclusive. Unless noted, % is set by controls: 0 for no effect and ±100 for the full control effect; potency is the fitted concentration of half-maximal effect.

SMILES	KB-V1 cytotox	DT40 TDP1 CPT	HT1080 IDH1KD tx	TDP1 cell noCPT	KB-3-1 tox	HT1080-NT tox
O=C(NCc1ccco1)c1cccc(NC(=O)c2ccco2)c1	i	-29.0%	-16.3%	-26.0%	7.31µM*	?
Cc1ccccc1Cn1c(C(C)O)nc2ccccc21 (stereo not drawn)	i	?	-1.7%	?	i	-1.2%
Clc1ccccc1CN(Cc1ccccc1)C(c1cccs1)c1nnnn1C1CCCC1 (stereo not drawn)	?	?	-14.8%	20.6µM*	?	-0.8%
Cc1ccc(NC(=O)Cn2nnc(-c3ccccc3)n2)c(C)c1	i	/	/	/	i	/
CC(=O)c1cccc(S(=O)(=O)N2CCC(C(=O)Nc3cccc(C(=O)NC4CC4)c3)CC2)c1	i	1.4%	0.4%	-9.0%	i	3.4%
OCc1nc2ccccc2n1CC(O)COc1ccccc1 (stereo not drawn)	i	-16.4%	5.4%	-14.6%	i	1.0%
Cc1ccc(NC(=O)C2(S(=O)(=O)c3ccc(Cl)cc3)CC2)c(Br)c1	?	?	-4.2%	16.4µM*	i	-0.2%
Cc1c(C(=O)N2CCC(C)CC2)sc2ncnc(N(C)c3ccccc3)c12	?	?	?	?	?	-7.5%
CCOC(=O)C1CCN(c2nc3ccccc3nc2C(C#N)C(=O)OC(C)C)CC1 (stereo not drawn)	i	16.4µM*	6.8%	11.6µM*	i	5.5%
CCOc1cc(C)c(C(C)C)cc1S(=O)(=O)N1CC(C)OC(C)C1 (stereo not drawn)	?	?	-10.3%	?	i	-0.8%
Cc1cc2nc(-c3ccco3)c(CC(C)(C)C)n2c(C)c1Br	?	23.1µM*	-5.4%	23.1µM*	i	0.7%
COc1cc(NC(=O)c2cc(OC)c(OC)c(OC)c2)ccc1NC(=O)c1cccs1	?	?	?	?	i	-7.0%
CN(C)S(=O)(=O)c1ccc(C(=O)Nc2ccc(S(=O)(=O)NC3=NCCCCC3)cc2)cc1	i	-16.0%	9.0%	-4.3%	i	5.2%
O=C(NCC(c1ccc(F)cc1)N1CCOCC1)c1ccc(C(=O)c2ccccc2)cc1 (stereo not drawn)	i	?	-7.7%	20.6µM*	i	0.9%
COC(C[C@H]1O[C@H]1[C@@H](O)[C@@H](C)OCc1ccccc1)OC	?	-30.5%	9.8%	0.7%	i	5.8%
COc1ccccc1N1CCN(S(=O)(=O)CCNC(=O)Cc2ccc(F)cc2)CC1	18.4µM*	20.6µM*	?	?	?	-26.9%
COc1cccc(NC(=O)c2ncc(Cl)c(Cl)c2Cl)c1	i	7.31µM*	?	5.17µM*	?	?
Cc1ccc(OCCCCN(C)Cc2ccccc2)c(Br)c1	i	23.1µM*	?	18.4µM*	i	?
CCOC(=O)CC1C(=O)NCCN1C(=O)c1c(Cl)cccc1Cl (stereo not drawn)	i	26.4%	3.7%	2.2%	i	2.8%
COc1ccccc1CCn1cnc(C)c1CC(C)C	i	11.6µM*	?	6.51µM*	?	?
CCN1CCN(c2ccc(N=Cc3ccccc3O)cc2)CC1	i	-13.7%	-1.3%	?	i	-4.1%
CCc1ccccc1Nc1nn2c(=O)c3ccc(C(=O)NC4CCC(C)CC4)cc3nc2s1 (stereo not drawn)	i	?	/	16.4µM*	i	/
CCCc1nc2ccc(C)cn2c1Cc1ccccc1C(F)(F)F	i	?	32.6µM*	?	i	25.9µM*
CCOc1ccc(-c2cn3c(n2)sc2cc(C(=O)NCCc4ccc(OC)c(OC)c4)ccc23)cc1	i	11.6µM*	/	10.3µM*	i	/
COc1ccccc1OCC(=O)Nc1ccccc1C(=O)NCc1cccnc1	i	-28.3%	9.6%	-27.2%	i	0.0%
SMILES	KB-V1 cytotox	DT40 TDP1 CPT	HT1080 IDH1KD tx	TDP1 cell noCPT	KB-3-1 tox	HT1080-NT tox
CC(=O)Nc1sc(C)c(C)c1C(=O)OCC(=O)Nc1cccc(C)c1	i	16.4µM*	11.7%	16.4µM*	?	7.2%
CC(C)[C@H](NS(=O)(=O)c1ccccc1F)C(=O)NC1CCCCC1	i	-1.4%	4.0%	11.9%	i	6.7%
CN(C)CCn1c(C(=O)O)cc2ccccc21	i	-3.7%	-5.5%[9.24 µM]	-2.5%	i	-0.6%
COc1cc2cc(C)c(Br)c(OC)c2cc1OC	?	?	-13.6%	?	?	-3.9%
CSCC(C)N1CCC(n2nccc2NC(=O)CCCc2ccccc2)CC1 (stereo not drawn)	i	-17.7%	1.6%	-2.1%	i	-3.8%
CCCCCCc1cc2cc(C(=O)Nc3ccc(OC)cc3)c(=O)oc2cc1O	8.2µM*	7.31µM*	-18.7%	5.8µM*	8.2µM*	-9.5%
COc1ccc(O)c(CN2CCCC(C(=O)Nc3cccc(-n4cccn4)c3)C2)c1 (stereo not drawn)	/	?	1.5%	?	/	-0.2%
COc1ccccc1NC(=O)CN1C(=O)COc2ccc(S(=O)(=O)N3CCCCCC3)cc21	i	?	-13.7%	-11.3%	i	-4.2%
COCc1c(C(=O)N2CCN(C3CCCCC3)CC2)cnn1-c1ncc(C)c(-c2cccs2)n1	/	1.6%[9.04 µM]	/	-5.2%	/	/
O=C(Nc1ccc(Br)cc1F)N1CCC2(CC1)Oc1ccccc1C(=O)N2Cc1ccccc1F	/	?	/	16.4µM*	/	/
CN1CCN(C(=O)CCCN2C(=O)/C(=C/c3cccc(Br)c3)SC2=S)CC1	?	-21.9%	18.4µM*	?	?	?
CC(C)COC(=O)NCC12C=CC(O1)C1C(=O)N(c3ccc(Cl)cc3)C(=O)C12 (stereo not drawn)	i	16.4µM*	-3.3%	18.4µM*	i	-3.3%

High-throughput results (PubChem BioAssay)
